Assay [1] in a line: NCI Yeast Anticancer Drug Screen. Data for the rad50 strain (AID 155).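 Further: 0% = growth of vehicle-only cultures of the same strain.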 The conditions noted are these: S. cerevisiae rad50 strain growth inhibition, hits give high values. In a few lines: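 Vehicle-treated cultures provide the reference for the growth inhibition reported for compound-exposed, repair-deficient yeast.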
Assay [2] can be described thus: NCI Yeast Anticancer Drug Screen. Data for the mec2-1 strain (AID 157). The conditions noted are these: S. cerevisiae mec2-1 strain, hits give high values. Summed up:
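Readout is yeast growth inhibition, normalised to vehicle-treated controls, in the mec2-1 strain exposed to compound.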

The nature of assay [3]: NCI Yeast Anticancer Drug Screen. Data for the sgs1 mgt1 strain (AID 161).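 Further: 0% = growth of cultures given vehicle only.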 The settings on record: S. cerevisiae sgs1 mgt1 strain, hits give high values. Summed up: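 Yeast cells carrying a defined DNA-repair defect were exposed to test compounds. Growth inhibition was measured relative to vehicle-treated controls.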
Assay [4] in a line: NCI Yeast Anticancer Drug Screen. Data for the cln2 rad14 strain (AID 165).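 Further: 0% = growth equal to vehicle treated cultures.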 The conditions noted are these: S. cerevisiae cln2 rad14 strain, hits give high values. In a few lines: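 Relative to vehicle controls, growth inhibition of compound-treated cln2 rad14 yeast was recorded.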
A short description of assay [5]: NCI Yeast Anticancer Drug Screen. Data for the bub3 strain (AID 167). The settings on record: S. cerevisiae bub3 mutant strain, hits give high values. In a few lines: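 Mutant yeast screening strain plus compound; vehicle-treated cultures serve as the 0% inhibition reference.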
Assay [6] is described as follows: NCI Yeast Anticancer Drug Screen. Data for the mlh1 rad18 strain (AID 175). The settings on record: S. cerevisiae mlh1 rad18 strain growth inhibition, hits give high values. Summed up:
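Test agents were incubated with a yeast strain of defined genotype (DNA damage repair defect). Inhibition of growth was derived by comparison with vehicle-exposed cultures.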

[7] abbreviates: at 5.0 µM (retest, dose inferred, filed as 0.5).
Setting [8] is: at 50.0 µM (retest, dose inferred, filed as 5.0).

Each structure is given as a SMILES string. The panel holds about 79,000 compounds, 15% with a hit somewhere; the sample as a whole holds those more often. Values without a mark were called inactive. Calls of active or inactive are those of the source. No stated cut-off is given here; in the data, active means growth inhibition above about 70%; inactive means the rest.

As to `CCC(C)OC(=O)c1cccc(C)c1` (stereo not given), the growth inhibition was 0% in assay [1] (setting [7]); 17% in assay [1] (setting [8]); 94.3% (active) in assay [1] (at 50.0 µM); -2% in assay [2] (setting [7]); 5% in assay [2] (setting [8]); -6.8% in assay [2] (at 50.0 µM). In addition, the growth inhibition in assay [3] (setting [7]) is 1%; in assay [3] (setting [8]), 7%; in assay [3] (at 50.0 µM) it was -5.05%; in assay [4] (setting [7]), 1%; in assay [4] (setting [8]), 6%; in assay [4] (at 50.0 µM) it was 38.5%. The growth inhibition in assay [5] (setting [7]) was 2%; in assay [5] (setting [8]) it was 23%; in assay [5] (at 50.0 µM) it was 6.95%; in assay [6] (setting [7]), -3%; in assay [6] (setting [8]), 12%; in assay [6] (at 50.0 µM), 2%.
As for `c1ccc2c(c1)ccc1ncccc12`, the growth inhibition was 8% in assay [1] (setting [7]); 70% (active) in assay [1] (setting [8]); 81.8% (active) in assay [1] (at 50.0 µM); 3% in assay [2] (setting [7]); 23% in assay [2] (setting [8]); 3.15% in assay [2] (at 50.0 µM). Besides, the growth inhibition in assay [3] (setting [7]) is 0%; in assay [3] (setting [8]) it was 38%; in assay [3] (at 50.0 µM), 47.6%; in assay [4] (setting [7]), 2%; in assay [4] (setting [8]), 10%; in assay [4] (at 50.0 µM) it was -12.2%. Besides, the growth inhibition in assay [5] (setting [7]) is 6%; in assay [5] (setting [8]), 62%; in assay [5] (at 50.0 µM) it was 46.9%; in assay [6] (setting [7]) it was 6%; in assay [6] (setting [8]) it was 43%; in assay [6] (at 50.0 µM) it was 64.8%.
Turning to `Cc1occc1C(=S)Nc1ccc(Cl)c(/C=N/OC(C)C)c1`, the growth inhibition in assay [1] (setting [7]) is 12%; in assay [1] (setting [8]), 83% (active); in assay [1] (at 50.0 µM), 77.5% (active); in assay [2] (setting [7]), 13%; in assay [2] (setting [8]), 77% (active); in assay [2] (at 50.0 µM), 59.2%. Further, the growth inhibition is 13% in assay [3] (setting [7]); 80% (active) in assay [3] (setting [8]); 71.3% (active) in assay [3] (at 50.0 µM); 24% in assay [4] (setting [7]); 81% (active) in assay [4] (setting [8]); 75.6% (active) in assay [4] (at 50.0 µM). Also, the growth inhibition in assay [5] (setting [7]) is 22%; in assay [5] (setting [8]), 86% (active); in assay [5] (at 50.0 µM) it was 73.5% (active); in assay [6] (setting [7]), 17%; in assay [6] (setting [8]), 91% (active); in assay [6] (at 50.0 µM), 77.8% (active).
As to `Cc1c(N)nc(C(CC(N)=O)NCC(N)C(N)=O)nc1C(=O)NC(C(=O)NC(C)C(O)C(C)C(=O)NC(C(=O)NCCc1nc(-c2nc(C(=O)NCCCNCCCc3ccccn3)cs2)cs1)C(C)O)C(OC1OC(CO)C(O)C(O)C1OC1OC(CO)C(O)C(OC(N)=O)C1O)c1cnc[nH]1` (stereo not given), the growth inhibition in assay [1] (setting [7]) was 98% (active); in assay [1] (setting [8]), 99% (active); in assay [1] (at 50.0 µM), 92.6% (active); in assay [2] (setting [7]), 97% (active); in assay [2] (setting [8]) it was 99% (active); in assay [2] (at 50.0 µM), 93.4% (active). The growth inhibition was 98% (active) in assay [3] (setting [7]); 99% (active) in assay [3] (setting [8]); 93.7% (active) in assay [3] (at 50.0 µM); 90% (active) in assay [4] (setting [7]); 98% (active) in assay [4] (setting [8]); 90.3% (active) in assay [4] (at 50.0 µM). Also, the growth inhibition in assay [5] (setting [7]) is 97% (active); in assay [5] (setting [8]) it was 98% (active); in assay [5] (at 50.0 µM), 93.3% (active); in assay [6] (setting [7]), 98% (active); in assay [6] (setting [8]), 99% (active); in assay [6] (at 50.0 µM), 92% (active).
For `Cn1cccc1C(/C=C/c1ccccc1[N+](=O)[O-])c1cccn1C`, the growth inhibition was -2% in assay [1] (setting [7]); 20% in assay [1] (setting [8]); 18.2% in assay [1] (at 50.0 µM); 4% in assay [2] (setting [7]); 4% in assay [2] (setting [8]); 6.4% in assay [2] (at 50.0 µM). The growth inhibition in assay [3] (setting [7]) was -12%; in assay [3] (setting [8]) it was 8%; in assay [3] (at 50.0 µM), 20.9%; in assay [4] (setting [7]), 17%; in assay [4] (setting [8]), 37%; in assay [4] (at 50.0 µM) it was 4.35%. The growth inhibition was -3% in assay [5] (setting [7]); 41% in assay [5] (setting [8]); 17.6% in assay [5] (at 50.0 µM); -15% in assay [6] (setting [7]); 21% in assay [6] (setting [8]); 20.2% in assay [6] (at 50.0 µM).
With `CN(NC(=O)CC(=O)NN(C)C(=S)c1ccccc1)C(=S)c1ccccc1`, the growth inhibition in assay [1] (setting [7]) is 76% (active); in assay [1] (setting [8]), 84% (active); in assay [1] (at 50.0 µM), 68.5%; in assay [2] (setting [7]) it was 81% (active); in assay [2] (setting [8]), 87% (active); in assay [2] (at 50.0 µM) it was 80% (active). For the same compound, the growth inhibition was 96% (active) in assay [3] (setting [7]); 87% (active) in assay [3] (setting [8]); 91.7% (active) in assay [3] (at 50.0 µM); 60% in assay [4] (setting [7]); 69% in assay [4] (setting [8]); 73.8% (active) in assay [4] (at 50.0 µM). Also, the growth inhibition was 54% in assay [5] (setting [7]); 73% (active) in assay [5] (setting [8]); 76% (active) in assay [5] (at 50.0 µM); 78% (active) in assay [6] (setting [7]); 76% (active) in assay [6] (setting [8]); 84.2% (active) in assay [6] (at 50.0 µM).
`CC(=O)Nc1ccc(C(C)(C)c2ccc(C)cc2)cc1`: the growth inhibition in assay [1] (setting [7]) is 0%; in assay [1] (setting [8]), 95% (active); in assay [1] (at 50.0 µM), -4.5%; in assay [2] (setting [7]), 0%; in assay [2] (setting [8]) it was 98% (active); in assay [2] (at 50.0 µM), -12.2%. Also, the growth inhibition in assay [3] (setting [7]) was -1%; in assay [3] (setting [8]) it was 96% (active); in assay [3] (at 50.0 µM), 24.1%; in assay [4] (setting [7]), 2%; in assay [4] (setting [8]), 96% (active); in assay [4] (at 50.0 µM), 3.75%. Moreover, the growth inhibition in assay [5] (setting [7]) is 4%; in assay [5] (setting [8]), 97% (active); in assay [5] (at 50.0 µM), 57.5%; in assay [6] (setting [7]), -1%; in assay [6] (setting [8]) it was 96% (active); in assay [6] (at 50.0 µM), -2.15%.
For the compound `C/C(=N/NC(N)=O)C1CC(CCC2([N+](=O)[O-])CCC(C)(O)C(/C(C)=N\NC(N)=O)C2)([N+](=O)[O-])CCC1(C)O` (stereo not given), the growth inhibition is 5% in assay [1] (setting [7]); -5% in assay [1] (setting [8]); 10.6% in assay [1] (at 50.0 µM); 4% in assay [2] (setting [7]); 0% in assay [2] (setting [8]); 14.1% in assay [2] (at 50.0 µM). Also, the growth inhibition is 3% in assay [3] (setting [7]); -1% in assay [3] (setting [8]); -6.4% in assay [3] (at 50.0 µM); 5% in assay [4] (setting [7]); -7% in assay [4] (setting [8]); 9.6% in assay [4] (at 50.0 µM). For the same compound, the growth inhibition was 7% in assay [5] (setting [7]); -3% in assay [5] (setting [8]); 96.7% (active) in assay [5] (at 50.0 µM); 1% in assay [6] (setting [7]); 3% in assay [6] (setting [8]); 2.1% in assay [6] (at 50.0 µM).
For the compound `C(=[CH]/[Sn]([c]1ccccc1)([c]1ccccc1)[c]1ccccc1)/c1ccccc1`, the growth inhibition was 96% (active) in assay [1] (setting [7]); 88% (active) in assay [1] (setting [8]); 94.8% (active) in assay [1] (at 50.0 µM); 95% (active) in assay [2] (setting [7]); 94% (active) in assay [2] (setting [8]); 98.4% (active) in assay [2] (at 50.0 µM). Further, the growth inhibition in assay [3] (setting [7]) is 98% (active); in assay [3] (setting [8]), 92% (active); in assay [3] (at 50.0 µM), 96.2% (active); in assay [4] (setting [7]), 92% (active); in assay [4] (setting [8]), 86% (active); in assay [4] (at 50.0 µM), 95% (active). Moreover, the growth inhibition is 97% (active) in assay [5] (setting [7]); 85% (active) in assay [5] (setting [8]); 99.2% (active) in assay [5] (at 50.0 µM); 97% (active) in assay [6] (setting [7]); 84% (active) in assay [6] (setting [8]); 94.1% (active) in assay [6] (at 50.0 µM).
Turning to `Nc1cc(F)c2c(c1F)C(=O)c1cc(F)ccc1-2`, the growth inhibition was 15% in assay [1] (setting [7]); 92% (active) in assay [1] (setting [8]); 93.3% (active) in assay [1] (at 50.0 µM); 13% in assay [2] (setting [7]); 70% (active) in assay [2] (setting [8]); 27.3% in assay [2] (at 50.0 µM). The growth inhibition in assay [3] (setting [7]) is 2%; in assay [3] (setting [8]) it was 84% (active); in assay [3] (at 50.0 µM), 55.4%; in assay [4] (setting [7]), 4%; in assay [4] (setting [8]), 41%; in assay [4] (at 50.0 µM), 26.5%. Besides, the growth inhibition in assay [5] (setting [7]) was 2%; in assay [5] (setting [8]) it was 72% (active); in assay [5] (at 50.0 µM), 17.8%; in assay [6] (setting [7]), 5%; in assay [6] (setting [8]), 78% (active); in assay [6] (at 50.0 µM), 80.7% (active).

The values are drawn from PubChem BioAssay (NCI).
